# From PubChem BioAssay
# Shown are actives, neighbours in structure and some others; about 5.7% of the full set was active somewhere.
# ClpP mod: qHTS Assay for Activators of ClpP | ATP-dependent Clp protease proteolytic subunit (Bacillus subtilis (strain 168)), P80244 | purified B. subtilis ClpP, FRET peptide cleavage, 20 min | Potency, µM (top dose mostly 57.5 µM), without a hit: top-dose activity change, negative = active | 340,000 tested, 1.9% active | AID 651965, 2013; active = well fitted falling curve with a large enough effect; inconclusive = small, poorly fitted or top-dose-only effect; inactive = no such curve, though single readings can be large or run the other way; also: potency is read from the fitted curve at half-maximal effect; the source files actives as falling curves though it sought activators and does not explain the sign; nearly all actives have a fitted effect of over 65% in size
# Target sequence (P80244 whole entry, looked up): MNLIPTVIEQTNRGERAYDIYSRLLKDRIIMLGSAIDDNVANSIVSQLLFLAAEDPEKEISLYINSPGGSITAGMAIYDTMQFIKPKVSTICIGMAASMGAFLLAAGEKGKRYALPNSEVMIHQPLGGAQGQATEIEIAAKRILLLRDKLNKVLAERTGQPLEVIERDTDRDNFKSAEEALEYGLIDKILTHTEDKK
#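 Buffer: 100 mM Tris/HCl pH8, 100 mM KCl, 0.05% low protease BSA, 2.5% glycerol, 0.01% Tween-20. ClpP 10 microg/mL final; 20 min RT; delta FRET normalized to ADEP and DMSO controls.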
# GLP1R ag: GLP-1 receptor (human) agonism; HEK293 GLP-1R CRE-luciferase, luminescence, 4-6 h; cells express a hypersensitive GLP-1R form; Potency, µM (highest dose often 45.6 µM), inactives show at the highest dose activation, hits mostly activators; 380,000 tested, 0.007% active; AID 624172; also: potency is read from the fitted curve at half-maximal effect; % of control where 0% means no effect
# Target sequence (P43220 whole entry, looked up): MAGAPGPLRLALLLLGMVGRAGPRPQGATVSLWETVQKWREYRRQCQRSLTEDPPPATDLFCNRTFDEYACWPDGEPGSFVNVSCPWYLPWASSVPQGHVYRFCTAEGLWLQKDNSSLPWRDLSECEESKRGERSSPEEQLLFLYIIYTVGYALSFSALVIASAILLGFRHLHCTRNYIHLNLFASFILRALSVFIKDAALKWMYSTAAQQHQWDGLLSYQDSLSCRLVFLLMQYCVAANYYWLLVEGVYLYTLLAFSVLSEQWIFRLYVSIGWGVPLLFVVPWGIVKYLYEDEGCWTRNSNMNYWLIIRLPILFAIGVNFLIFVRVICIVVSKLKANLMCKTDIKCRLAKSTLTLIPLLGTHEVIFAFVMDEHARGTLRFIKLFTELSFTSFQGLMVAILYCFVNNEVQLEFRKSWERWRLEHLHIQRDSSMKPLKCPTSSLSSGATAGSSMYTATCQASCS
# DRD3 antagonist: D3 dopamine receptor (human) antagonism | P35462 | 360,000 tested, 2.5% active | D3R cells, DiscoveRx beta-arrestin luminescence, antagonist mode; active compounds read low | max response, negative = inhibition, %; in the data active = max response below about -50%; inconclusive = no clear call, values can overlap the other calls; also: % is scaled to controls: 0 for no effect and ±100 for the full control effect
#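 Cells expressing the human receptor were seeded at 1500 cells/well, incubated overnight at 37 degrees C in 5% CO2, then exposed to library compounds with dopamine controls for 90 minutes at 37 degrees C before luminescent detection.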
# GLP1R cytotox: cytotoxicity in counter-screen for GLP-1R inverse agonists; Potency, µM (series often up to 38.3 µM), for the others: top-dose activity change, negative = inhibition, most hits filed as inhibitors; 410,000 tested, 0.13% active; HEK293 cAMP-luciferase reporter cells, luminescence, 24 h;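 also: loss of luciferase light is scored as toxicity; potency is read from the fitted curve at half-maximal effect; % is scaled to controls: 0 for no effect and ±100 for the full control effect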
#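 Luminescence readout: signal drop marks cytotoxicity. Plated cells grew 12 h at 37 °C, 5% CO2, received 23 nL compound for 24 h, then got luciferase reagent, read after 12 min at RT.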
# D3 ag: agonists of human D3 dopamine receptor; 410,000 tested, 0.58% active; AID 652048; P35462; max activation, %; D3R DiscoveRx beta-arrestin cells, luminescence, 90 min; in the data active = max activation above about 30%; also: 0% is about no effect
#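 Agonist-mode cell screen: cells plated at 1500/well and incubated overnight at 37 °C, then exposed to library compounds for 90 min at 37 °C. Detection reagent was added for 30–60 min at room temperature, and luminescence was read.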
# GLP1R inv ag: GLP-1 receptor (human) inverse agonism; 410,000 tested, 1.6% active; AID 624417; HEK293 GLP-1R CRE-luciferase, luminescence, 24 h; GLP-1R form is constitutively active; Potency, µM (series often up to 38.3 µM), for the others: top-dose activity change, negative = inhibition, hits mostly inhibitors; P43220; also: potency is read from the fitted curve at half-maximal effect; % is scaled to controls: 0 for no effect and ±100 for the full control effect; nearly all actives have a fitted effect of over 55% in size
#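 Using stably transfected HEK293 (constitutively active GLP-1R, cAMP-luciferase reporter), compounds were incubated 24 hr and luciferase measured by luminescence.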
# * = called active by the depositor; u = inconclusive; x = no result given. Unless noted, calls follow the shape of the dose curve; as a rule, active = well fitted curve in the direction sought with a large enough effect; inconclusive = small, poorly fitted or top-dose-only effect, or another doubt; inactive = no such curve, though single readings can be large; an effect the other way counts as inactive or inconclusive.
SMILES,ClpP mod,GLP1R ag,DRD3 antagonist,GLP1R cytotox,D3 ag,GLP1R inv ag
C=CCn1cc(-c2ccc(Cl)cc2)cc(C#N)c1=O,32µM*,-3%,0,0%,5,0%
O=C(NNc1ccc([N+](=O)[O-])cc1)c1ccccc1Cl,-1%,-3%,u,1%,-8,1.8µM*
Cc1ccc(S(=O)(=O)C2(C(=O)Nc3cccnc3)CC2)cc1,2%,0%,-63*,1%,-6,18%
Cc1ccc(Sc2c(C)nn(C(=O)COc3ccccc3)c2C)cc1,2%,x,x,4%,-7,-3%
COc1ccccc1N1CCN(C(=O)C(=O)c2c(C)n(C)c3ccccc23)CC1,-1%,4%,-6,-3%,4,0%
Cc1cccc(C2=NN(c3ccccc3)[C@H](CO)[C@H]2c2ccc(Cl)cc2)c1,5%,-4%,33,193%,11,10µM*
CN(C)S(=O)(=O)c1cccc(NC(=O)c2cc(-c3cccs3)nc3ccccc23)c1,16µM*,-26%,52,-29%,-1,u
CC(Nc1oc(-c2ccco2)nc1C#N)c1ccccc1 (configuration not stated),7.9µM*,u,-1,-4%,0,5%
CC1CCC(C(C)C)C(NC(=O)c2ccncc2)C1 (configuration not stated),1%,-5%,22,1%,4,12%
Cc1cc(OCC(=O)N2CCN(c3ccccn3)CC2)c(C)cc1Br,35µM*,9%,4,9%,1,u
CCOC(=O)c1cccc(-n2nnc3c(sc4nc(C)c(Br)c(C)c43)c2=O)c1,0%,x,x,5%,-1,-6%
CCCn1c(=O)c2sccc2n2c(CCCC(=O)NC3CCC(C)CC3)nnc12 (configuration not stated),-4%,x,x,-13%,12,27%
Cc1ccccc1NC(=O)c1nc(SCc2ccccc2F)ncc1Cl,-9%,x,x,x,x,x
O=C(NCCc1ccccc1)c1nn(-c2ccc(F)cc2)nc1CO,u,x,x,2%,-22,10%
COc1ccccc1NC(=O)c1cc(=O)c2ccc(C)c(C)c2o1,-7%,x,x,6%,7,2%
COc1nccnc1NS(=O)(=O)c1ccc(NC(=S)NC(=O)c2ccccc2)cc1,1%,-14%,u,-11%,-5,2%
COc1cccc(-c2csc(N3CCN(C(=O)NC45CC6CC(CC(C6)C4)C5)CC3)n2)c1,-3%,-10%,40,1%,18,5µM*
COc1ccc(CN(C)CC2CCCN(CCc3ccc(Cl)cc3)C2)cc1OC (configuration not stated),x,0%,3,-26%,-15,u
O=C1NC(c2cccs2)Nc2ccccc21 (configuration not stated),u,-13%,2,-12%,1,15%
O=C1Nc2ccccc2-c2nnnn2C1N1CCC(Cc2ccccc2)CC1 (configuration not stated),-4%,x,10,-3%,10,u
COc1ccc(C2CC(c3ccc(F)cc3)=NN2c2ccccc2)cc1OC (configuration not stated),0%,7%,1,9%,7,10µM*
CC(C)CN(c1ccccc1)S(=O)(=O)c1nnc(NC(=O)C2CCCCC2)s1,-3%,x,x,2%,-1,11%
CCOC(=O)CSc1nc(N)c(C#N)c(-c2cccs2)c1C#N,-16%,14%,5,4%,3,1%
COc1cccc(NC(=O)N2CCN(c3nc(-c4cccc(OC)c4)cs3)CC2)c1,0%,-5%,20,-22%,2,13µM*
COC(=O)[C@]12CCCCC=C1N(Cc1ccco1)C(=O)[C@H](CC(=O)NCc1cccc3ccccc13)C2,-5%,3%,-1,-1%,-3,u
SMILES,ClpP mod,GLP1R ag,DRD3 antagonist,GLP1R cytotox,D3 ag,GLP1R inv ag
O=C(Cc1ccccc1)Nc1nc(-c2cccs2)cs1,2%,-1%,15,-5%,0,u
O=C(NCCc1ccccc1)c1ccccc1NS(=O)(=O)N1CCCC1,14µM*,1%,2,-6%,7,-8%
O=S(=O)(c1ccc(Br)cc1)c1nnn2c1nc(Nc1cccc(C(F)(F)F)c1)c1sccc12,-3%,x,x,20%,-8,4%
CCOc1ccc(-c2csc(NC(=O)CSCC(=O)O)n2)c2ccccc12,x,0%,85,u,45*,8%
COc1cccc(/C=N/NC(=O)CSc2nnc(C)n2-c2ccccc2)c1OC,28µM*,10%,14,40%,-21,3%
Cc1ccc2c(c1)[C@@H]1CN(C)CC[C@@H]1N2S(=O)(=O)c1ccc(F)cc1,-1%,-4%,-63*,-21%,-21,u
Cn1c(=O)c2c(nc(SCC(=O)Nc3ccc(OC(F)(F)F)cc3)n2Cc2cccc(C(F)(F)F)c2)n(C)c1=O,-3%,x,x,0%,7,-28%
NC(=S)NN=C1c2ccccc2-c2c(F)c(F)c(F)c(F)c21,u,-3%,18,11µM*,-15,u
Cn1c(=S)c2[nH]c(SCCN)nc2n(C)c1=O,1%,-3%,-7,3.2µM*,3,u
CC(=O)c1ccc(N2CCN(C(=O)CCS(=O)(=O)c3ccc4c(c3)oc(=O)n4C)CC2)cc1,0%,x,x,-15%,7,0%
CN(C)S(=O)(=O)c1ccc(C(=O)Nc2nnc(Cc3ccccc3)s2)cc1,22µM*,-17%,-1,10%,5,-15%
COC(=O)[C@]12CCCCC=C1N(Cc1ccccc1)C(=O)[C@H](CC(=O)NCc1cccc(C(F)(F)F)c1)C2,-1%,-1%,7,-9%,-4,u
O=C(Cn1cnc2c(nnn2Cc2ccc(F)cc2)c1=O)N1CCN(c2ccccc2)CC1,25µM*,0%,1,-3%,5,1%
O=C(Nc1ccncc1)C1CCCN(S(=O)(=O)c2cccc3cccnc23)C1 (configuration not stated),-4%,8%,-14,-24%,-7,1.8µM*
CN(C(=O)COC(=O)c1ccccc1NCCO)C1CCS(=O)(=O)C1 (configuration not stated),20µM*,-1%,u,-1%,1,10%
CCOc1ccc(CNC(=O)c2ccc(-c3nc(CSc4ccc(C)cc4)c(C)o3)cc2)cc1,-3%,x,x,6%,6,17%
O=C(OCc1nnc(-c2ccccc2)o1)c1ccc(Cl)cc1,0%,3%,-16,-3%,0,2%
CC(C)c1ccc(S(=O)(=O)c2cnc(=S)[nH]c2N)cc1,x,5%,-59*,3%,-7,5%
O=C(Nc1ccc(Cc2ccncc2)cc1)c1cccs1,1%,7%,-19,-5%,31*,5%
CN(C)CC/C=C1\c2ccccc2COc2ccccc21,0%,-1%,-77*,-10%,-89,10µM*
